# From PubChem BioAssay (NCATS)
# Unmarked numbers belong to inactive results. Results filed as inconclusive are left out. Where a call stands in place of a potency, no number is given. Activity calls are given as the source filed them. Unless noted, calls follow the shape of the dose curve; as a rule, active = well fitted curve in the direction sought with a large enough effect; inconclusive = small, poorly fitted or top-dose-only effect, or another doubt; inactive = no such curve, though single readings can be large; an effect the other way counts as inactive or inconclusive.
# Experiments:
# [1] = target: 3',5'-cyclic-AMP phosphodiesterase 4B (Homo sapiens) (UniProt Q07343); test: qHTS Assay for Inhibitors of PDE-IV (AID 607; active = well fitted activation curve with a large enough effect in the main read-out, with a control signal flat, not every such curve was filed as active)
# Chain of 3',5'-cyclic-AMP phosphodiesterase 4B (Homo sapiens) (Q07343 whole entry, looked up): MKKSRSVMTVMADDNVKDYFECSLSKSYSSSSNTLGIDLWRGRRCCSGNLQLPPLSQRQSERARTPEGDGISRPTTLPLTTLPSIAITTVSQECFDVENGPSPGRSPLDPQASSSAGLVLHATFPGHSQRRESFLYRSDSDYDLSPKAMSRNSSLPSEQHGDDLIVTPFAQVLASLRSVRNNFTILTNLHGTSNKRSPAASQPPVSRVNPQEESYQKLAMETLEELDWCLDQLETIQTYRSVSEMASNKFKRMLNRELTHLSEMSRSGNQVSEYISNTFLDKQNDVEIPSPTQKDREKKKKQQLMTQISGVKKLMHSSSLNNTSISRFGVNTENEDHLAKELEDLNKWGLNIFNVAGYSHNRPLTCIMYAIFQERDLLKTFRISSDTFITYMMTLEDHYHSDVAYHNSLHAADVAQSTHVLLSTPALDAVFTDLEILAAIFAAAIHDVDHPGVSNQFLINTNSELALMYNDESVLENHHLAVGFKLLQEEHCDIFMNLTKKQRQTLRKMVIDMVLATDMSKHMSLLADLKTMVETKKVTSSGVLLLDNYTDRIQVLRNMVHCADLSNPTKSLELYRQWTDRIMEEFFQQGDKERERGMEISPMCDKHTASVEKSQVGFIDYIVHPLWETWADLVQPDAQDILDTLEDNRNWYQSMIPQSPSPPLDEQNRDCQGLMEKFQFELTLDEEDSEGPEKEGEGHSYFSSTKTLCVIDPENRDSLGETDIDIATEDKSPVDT
# Outline: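 ACTOne HEK293 cells carry a modified cAMP-gated CNG channel and express endogenous PDE4; plated 1000 cells/well, compounds up to 22.9 uM final. Membrane-potential dye fluorescence (ex 535/em 590) was read; parental cells received 10 uM forskolin + 100 uM RO 20-1724.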
# [2] = target: Cytochrome P450 2C9 (Homo sapiens) (UniProt P11712); test: qHTS Assay for Inhibitors and Substrates of Cytochrome P450 2C9 (AID 883); also: nearly all actives have a fitted effect of over 60% in size; also: potency is read from the fitted curve at half-maximal effect
# Chain of Cytochrome P450 2C9 (Homo sapiens) (P11712 whole entry, looked up): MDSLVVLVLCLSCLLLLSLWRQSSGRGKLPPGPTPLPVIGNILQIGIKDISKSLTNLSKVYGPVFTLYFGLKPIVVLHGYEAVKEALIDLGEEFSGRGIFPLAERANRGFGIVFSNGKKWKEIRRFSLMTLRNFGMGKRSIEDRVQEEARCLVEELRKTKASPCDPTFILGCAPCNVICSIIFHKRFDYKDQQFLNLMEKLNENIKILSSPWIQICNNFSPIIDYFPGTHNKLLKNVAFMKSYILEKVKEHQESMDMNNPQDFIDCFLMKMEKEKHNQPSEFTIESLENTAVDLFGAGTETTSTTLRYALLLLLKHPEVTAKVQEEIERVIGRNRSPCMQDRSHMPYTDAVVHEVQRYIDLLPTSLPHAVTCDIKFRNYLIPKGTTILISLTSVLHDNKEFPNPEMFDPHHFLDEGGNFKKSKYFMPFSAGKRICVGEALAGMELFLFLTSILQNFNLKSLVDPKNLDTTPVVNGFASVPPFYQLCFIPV
# Outline: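 Human CYP2C9 (10nM) with Luciferin-H at 100uM (its KM) in 25mM KPO4; compound preincubated 10 min at 37C, then NADPH regeneration for 60 min at 37C. Luciferin read by luminescence after detection reagent; normalized to 57uM sulphaphenazole as full inhibition.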
# [3] = target: Cytochrome P450 3A4 (Homo sapiens) (UniProt P08684); test: qHTS Assay for Inhibitors and Substrates of Cytochrome P450 3A4 (AID 884); also: nearly all actives have a fitted effect of over 50% in size; also: potency is read from the fitted curve at half-maximal effect; as to activity change, negative = inhibition: series mostly up to about 57 µM
# Chain of Cytochrome P450 3A4 (Homo sapiens) (P08684 whole entry, looked up): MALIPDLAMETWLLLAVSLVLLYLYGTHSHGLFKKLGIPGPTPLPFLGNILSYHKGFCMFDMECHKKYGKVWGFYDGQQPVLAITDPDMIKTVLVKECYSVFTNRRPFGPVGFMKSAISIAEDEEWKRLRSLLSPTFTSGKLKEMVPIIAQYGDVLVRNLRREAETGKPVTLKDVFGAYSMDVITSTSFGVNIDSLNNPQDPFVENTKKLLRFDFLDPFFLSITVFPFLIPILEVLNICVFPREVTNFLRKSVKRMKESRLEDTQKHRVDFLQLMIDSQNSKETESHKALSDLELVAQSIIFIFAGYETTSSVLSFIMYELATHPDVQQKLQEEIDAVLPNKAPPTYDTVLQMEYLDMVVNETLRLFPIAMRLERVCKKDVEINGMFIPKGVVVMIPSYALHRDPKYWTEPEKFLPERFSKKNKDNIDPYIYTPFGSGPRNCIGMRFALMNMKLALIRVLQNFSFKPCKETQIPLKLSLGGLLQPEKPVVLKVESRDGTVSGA
# Outline: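 20 nM human CYP3A4 with 25 uM Luciferin-PPXE (at KM) in 200 mM KPO4, preincubated 10 min with compound; NADPH regeneration started a 60 min RT reaction. Luciferin detected by luminescence, normalized to 57 uM ketoconazole as full inhibition.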
# [4] = Confirmation and Secondary Assay for Modulators of Hemoglobin Beta Chain Splicing at IVS2 654 locus (AID 910);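 also: HeLa cells stably carrying EGFP split by mutant beta-globin IVS2-654 intron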
# Outline: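 HeLa cells stably expressing EGFP interrupted by β-globin IVS2-654 intron, seeded overnight in Opti-MEM/2% FCS, then treated 2 days at 37 °C. Restored splicing read as total peak GFP intensity per well by laser scanning cytometry (488 nm excitation, 500–520 nm emission); 500 nM antisense PNA as control.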
# [5] = target: Cytochrome P450 2D6 (Homo sapiens) (UniProt P10635); test: qHTS Assay for Inhibitors and Substrates of Cytochrome P450 2D6 (AID 891); details: recombinant CYP2D6, luciferin-ME EGE luminescence; also: potency is read from the fitted curve at half-maximal effect; nearly all actives have a fitted effect of over 60% in size
# Chain of Cytochrome P450 2D6 (Homo sapiens) (P10635 whole entry, looked up): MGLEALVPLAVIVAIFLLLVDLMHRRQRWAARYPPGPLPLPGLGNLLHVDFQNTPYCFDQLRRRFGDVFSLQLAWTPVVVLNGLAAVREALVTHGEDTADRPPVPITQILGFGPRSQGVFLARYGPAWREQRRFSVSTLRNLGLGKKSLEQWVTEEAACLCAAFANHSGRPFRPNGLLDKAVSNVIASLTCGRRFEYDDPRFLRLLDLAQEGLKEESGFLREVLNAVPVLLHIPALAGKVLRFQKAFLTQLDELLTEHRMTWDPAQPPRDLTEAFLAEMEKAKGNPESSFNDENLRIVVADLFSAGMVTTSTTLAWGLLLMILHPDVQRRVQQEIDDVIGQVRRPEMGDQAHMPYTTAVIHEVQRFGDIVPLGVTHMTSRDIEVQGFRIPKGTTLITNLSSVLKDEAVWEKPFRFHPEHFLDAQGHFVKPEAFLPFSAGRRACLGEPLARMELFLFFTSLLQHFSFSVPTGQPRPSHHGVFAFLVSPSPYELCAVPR
# Outline: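 Human CYP2D6 (5 nM) with 30 uM Luciferin-ME EGE (at Km) in 100 mM KPO4, compound preincubated 10 min, then NADPH regeneration system for 60 min at room temperature. Luciferin read by luminescence; normalized to 1.43 uM quinidine.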
# [6] = target: Cytochrome P450 2C19 (Homo sapiens) (UniProt P33261); test: qHTS Assay for Inhibitors and Substrates of Cytochrome P450 2C19 (AID 899); details: recombinant CYP2C19, luciferin-H EGE luminescence; also: potency is read from the fitted curve at half-maximal effect; nearly all actives have a fitted effect of over 60% in size
# Chain of Cytochrome P450 2C19 (Homo sapiens) (P33261 whole entry, looked up): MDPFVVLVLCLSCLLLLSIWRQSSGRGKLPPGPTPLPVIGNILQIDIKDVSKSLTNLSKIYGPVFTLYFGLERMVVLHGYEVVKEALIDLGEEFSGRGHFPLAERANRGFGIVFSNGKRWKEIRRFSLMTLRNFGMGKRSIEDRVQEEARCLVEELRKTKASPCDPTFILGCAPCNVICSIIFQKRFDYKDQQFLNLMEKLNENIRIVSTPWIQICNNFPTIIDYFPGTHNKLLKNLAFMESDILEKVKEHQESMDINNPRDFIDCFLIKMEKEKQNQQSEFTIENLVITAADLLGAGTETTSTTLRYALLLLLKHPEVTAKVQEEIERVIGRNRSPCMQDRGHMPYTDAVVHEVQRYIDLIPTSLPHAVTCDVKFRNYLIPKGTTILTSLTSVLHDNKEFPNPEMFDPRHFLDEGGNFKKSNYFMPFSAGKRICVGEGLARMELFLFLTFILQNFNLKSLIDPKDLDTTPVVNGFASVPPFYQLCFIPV
# Outline: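 5 nM human CYP2C19 with 10uM Luciferin-H EGE (at KM) in 50mM KPO4, compound preincubated 10 min at 37C, then NADPH regeneration for 60 min at 37C. Luciferin read by luminescence after detection reagent; normalized to 57uM ketoconazole as full inhibition.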
# [7] = target: Cytochrome P450 3A4 (Homo sapiens) (UniProt P08684); test: qHTS Assay for Activators of Cytochrome P450 3A4 (AID 885); also: nearly all actives have a fitted effect of over 65% in size
# Outline: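 20nM CYP3A4 + 25uM Luciferin-PPXE (=KM), 200mM KPO4; cpd 10 min RT; NADPH regen, 60 min RT; stop w/ detection buffer, 20 min; luminescence. Normalized to 57 uM ketoconazole.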
compound,measurement,setting,value
Cc1cc2nc3c(=O)[nH]c(=O)nc-3n(CC(O)C(O)C(O)CO)c2cc1C (stereo not drawn),outcome,[1],inactive
same,Potency,[2],inactive
same,Potency,[3],inactive
COc1ccnc(CS(=O)c2nc3ccc(OC(F)F)cc3[nH]2)c1OC (stereo not drawn),outcome,[4],inactive
O=S(=O)(O)c1ccc2cc(N=Nc3cc(S(=O)(=O)O)c4cccnc4c3O)ccc2c1,outcome,[1],inactive
CN(C)CCN(Cc1ccc(Cl)cc1)c1ccccn1,Potency,[5],20 nM (active)
same,Potency,[6],6310 nM (active)
NC(=O)c1nnn(Cc2cc(Cl)c(C(=O)c3ccc(Cl)cc3)c(Cl)c2)c1N,outcome,[1],inactive
same,"activity change, negative = inhibition",[2],52.5% [at 11.4 µM]
COc1nccc(-c2c(-c3ccc(F)cc3)ncn2C2CCC(O)CC2)n1 (stereo not drawn),outcome,[1],inactive
CC1(C)OC2CC3C4CC(F)C5=CC(=O)C=CC5(C)C4C(O)CC3(C)[C@]2(C(=O)CO)O1 (stereo partly drawn),Potency,[7],inactive
same,outcome,[4],inactive
CS(=O)(=O)c1ccc(C2=C(c3ccccc3)C(=O)OC2)cc1,Potency,[3],inactive
same,outcome,[4],inactive
OC(c1cc(C(F)(F)F)nc2c(C(F)(F)F)cccc12)C1CCCCN1 (stereo not drawn),outcome,[4],inactive
CN1C(=O)C(Cc2c[nH]c3ccccc23)NC1=S (stereo not drawn),Potency,[3],6310 nM (active)
same,Potency,[7],inactive
CN1CCN2c3ncccc3Cc3ccccc3C2C1 (stereo not drawn),Potency,[2],50.1 nM (active)
same,Potency,[5],501 nM (active)
same,Potency,[6],50.1 nM (active)
COc1ccc2cc1Oc1ccc(cc1)C[C@H]1c3cc(c(OC)cc3CCN1C)Oc1c(OC)c(OC)cc3c1[C@H](C2)N(C)CC3,Potency,[3],inactive
O=C1C(CCC(O)c2ccc(F)cc2)C(c2ccc(O)cc2)N1c1ccc(F)cc1 (stereo not drawn),outcome,[4],inactive
CC[C@H](C)C(=O)O[C@H]1C[C@H](O)C=C2C=C[C@H](C)[C@H](CC[C@@H](O)C[C@@H](O)CC(=O)O)[C@H]21,Potency,[3],inactive
NCC1CCC(C(=O)O)CC1 (stereo not drawn),outcome,[1],inactive
same,outcome,[4],inactive
NS(=O)(=O)c1cc(Cl)c(Cl)c(S(N)(=O)=O)c1,outcome,[1],inactive
same,Potency,[2],inactive
CCC(=C(CC)c1ccc(O)cc1)c1ccc(O)cc1,outcome,[1],inactive
same,Potency,[2],12600 nM (active)
CN(C)c1ccccc1CN1CCCN(Cc2ccccc2N(C)C)C1c1ccncc1,outcome,[1],inactive
same,"activity change, positive = activation",[7],-30.9% [at 11.4 µM]
same,Potency,[5],1260 nM (active)
Clc1ccc(COC(Cn2ccnc2)c2ccc(Cl)cc2Cl)c(Cl)c1 (stereo not drawn),Potency,[2],316 nM (active)
